JMJD2A Tudor inh: qHTS Assay for Inhibitors of JMJD2A-Tudor Domain. Lysine-specific demethylase 4A (Homo sapiens), O75164. AlphaScreen JMJD2A-Tudor / H3K4me3 peptide binding. Potency, µM (titrated, usually from 114 µM), without a hit: at the highest dose activity change, negative = inhibition, most hits filed as inhibitors. 390,000 compounds, 4.4% hits. AID 504339, 2011; note: potency is the fitted concentration of half-maximal effect; % is set by controls: 0 for no effect and ±100 for the full control effect; nearly all actives have a fitted effect of over 50% in size
BAZ2B block: qHTS Assay for Inhibitors of BAZ2B; Bromodomain adjacent to zinc finger domain protein 2B (Homo sapiens), Q9UIF8; AlphaScreen BAZ2B-H3K14Ac peptide displacement; Potency, µM (top dose mostly 114 µM), inactives show at the highest dose activity change, negative = inhibition, usual class: inhibitors; 360,000 compounds, 4.4% hits; AID 504333, 2011; note: potency is the fitted concentration of half-maximal effect; % is set by controls: 0 for no effect and ±100 for the full control effect; nearly all actives have a fitted effect of over 60% in size
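AlphaScreen displacement: compounds (up to 110uM) incubated 30 min at room temperature with a preformed 50 nM BAZ2B/50 nM biotinylated H3K14Ac peptide complex in PBS pH 7.4 with Tween-20. Donor and acceptor beads at 10 ug/mL final added, 20 min light-protected before reading.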
G9a inh: qHTS Assay for Inhibitors of Histone Lysine Methyltransferase G9a. AID 504332, 2011. 350,000 compounds, 8.8% hits. Histone-lysine N-methyltransferase EHMT2 (Homo sapiens), Q96KQ7. Potency, µM (titrated, usually from 102 µM), for the others: at the highest dose activity, negative = inhibition, actives largely listed as inhibitors. G9a H3K9 monomethylation, AlphaScreen, 2 h; note: potency is the fitted concentration of half-maximal effect; % is set by controls: 0 for no effect and ±100 for the full control effect; nearly all actives have a fitted effect of over 75% in size
Target sequence (Q96KQ7 913-1193 limits assumed): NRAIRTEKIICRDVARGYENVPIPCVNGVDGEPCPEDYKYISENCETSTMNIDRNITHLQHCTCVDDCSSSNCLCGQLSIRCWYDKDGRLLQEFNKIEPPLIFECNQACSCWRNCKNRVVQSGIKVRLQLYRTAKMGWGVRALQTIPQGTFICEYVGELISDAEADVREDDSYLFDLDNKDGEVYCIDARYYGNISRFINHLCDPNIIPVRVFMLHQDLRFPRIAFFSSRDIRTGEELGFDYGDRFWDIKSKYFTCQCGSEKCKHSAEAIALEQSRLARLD
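G9a (20 nM) was preincubated 15 min with compound, then reacted 2 h at room temperature with 500 nM biotin-H3K9 peptide and 20 µM SAM. Monomethyl-H3K9 detected by AlphaScreen using anti-H3K9me1 antibody.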
Six1-Eya2 inh: qHTS Assay for Inhibitors of the Six1/Eya2 Interaction | activity change, % (test concentration not listed) | Homeobox protein SIX1 (Homo sapiens) + Protein phosphatase EYA2 (Homo sapiens), … | AlphaScreen GST-Six1/His-Eya2 binding, biochemical; stronger effect = lower value | 360,000 compounds, 0.56% hits; in the data active = activity change below about -65%; inconclusive = mostly about -30% to -63%; note: % is set by controls: 0 for no effect and ±100 for the full control effect
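AlphaScreen luminescence read after one hour at 37 °C in darkness. Pin-transferred compounds met GST-Six1 and His-Eya2 protein (5X stock 250 nM/500 nM) plus glutathione donor and Ni-chelate acceptor beads (5X, 50 ug/mL).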
CtBP-E1A blk: qHTS Assay for Inhibitors of the CtBP/E1A Interaction; 340,000 compounds, 0.49% hits; AID 651724, 2012; activity change, % (test concentration not listed); AlphaScreen GST-E1A/His-CtBP binding, 1536-well; stronger effect = lower value; in the data active = activity change below about -65%; inconclusive = mostly about -30% to -63%; note: % is set by controls: 0 for no effect and ±100 for the full control effect
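Homogeneous bead-based format: GST-tagged E1A captured on glutathione donor beads, His-tagged CtBP on nickel acceptor beads; compounds precede bead addition by 2 h at 37 °C.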
HP1b chromo inh: HTS for Inhibitors of HP1-beta Chromodomain Interactions with Methylated Histone Tails; AlphaScreen HP1-beta / biotin-H3K9me3 peptide binding; Potency, µM (titrated, usually from 114 µM), inactives show at the top dose activity change, negative = inhibition, actives largely listed as inhibitors; 390,000 compounds, 0.56% hits; note: potency is the fitted concentration of half-maximal effect; nearly all actives have a fitted effect of over 70% in size
Target sequence (P83916 whole entry, looked up): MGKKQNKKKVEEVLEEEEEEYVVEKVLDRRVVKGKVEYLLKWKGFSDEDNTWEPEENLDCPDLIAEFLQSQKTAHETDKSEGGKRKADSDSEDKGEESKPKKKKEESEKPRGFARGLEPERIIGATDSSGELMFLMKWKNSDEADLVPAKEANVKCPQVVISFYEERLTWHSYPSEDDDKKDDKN
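Compound inhibition of the preformed complex between 50 nM HP1-beta and 50 nM biotinylated H3K9me3 peptide was read by AlphaScreen. Buffer was PBS pH 7.4 with 0.01% Tween-20. Incubations ran 30 min at room temperature, with 10 ug/mL donor/acceptor beads.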
Numbers without * were called inactive; ? = inconclusive; . = no result shown; [ ] = remark or other dose. Rows were chosen to be rich in hits. Some 10% of all compounds tested hit in one or more screens of this group. Unless noted, calls come from the whole dose curve; as a rule, active = well fitted inhibition curve with a large enough effect; inconclusive = small, poorly fitted or top-dose-only effect; inactive = no such curve, though single readings can be large or run the other way.

SMILES | JMJD2A Tudor inh | BAZ2B block | G9a inh | Six1-Eya2 inh | CtBP-E1A blk | HP1b chromo inh
CCc1cccc(OCC(=O)N(C)CC(=O)Nc2cccc(F)c2)c1 | -9.7% | 9.3% | 50.1µM* | 3.1 | -0.3 | 18.5%
CCc1ccc(NC(=O)c2ccc3c(c2)c(C)c(C)n3Cc2ccccc2)cc1 | -30.5% | -14.5% | -7.8%[59 µM] | . | . | 10.6%
CC1CCCN(C(=O)C2CCN(CC(C)c3ccccc3)CC2)C1 (configuration not stated) | 3.55µM* | -28.4% | ? | 8.7 | 0.9 | ?
CCc1ccc(-c2nn(CC(=O)NC3CCCCC3)c3c2cnc2ccc(F)cc23)cc1 | -16.0% | -8.9% | 4.6%[59 µM] | . | . | 20.7%
O=C(CN1C(=O)NC2(CCCC2)C1=O)OCc1cc(=O)n2cc(Br)ccc2n1 | 50.1µM* | ? | ? | -1.8 | 0.8 | ?
CC(=C/c1ccco1)/C=N/NC(=O)c1ccncc1 | -12.1% | -22.6% | 7.5%[59 µM] | -1.6 | 0.0 | 21.3%
COc1cccc(OCCCn2c(-c3ccc(Cl)cc3)nc3ccccc3c2=O)c1 | 52.6% | 70.8% | 53.2%[59 µM] | . | . | 111.5%
Cc1ccc(S(=O)(=O)n2nc(C)c(S(=O)(=O)N3CCCCCC3)c2C)cc1C | -28.4% | -3.0% | 0.1%[59 µM] | . | . | -0.9%[57 µM]
O=C(O)c1ccc2c(c1)C(=O)/C(=C/c1ccccc1)C2=O | ? | 50.1µM* | 12.6µM* | ? | -6.1 | 44.7µM*
COc1ccc(CC(=O)Nc2ccc(C(=O)Nc3ccccc3C(=O)O)cc2)cc1OC | -16.3% | -24.3% | ? | -75.7* | -66.8* | 8.3%
CCN(c1ccccc1)S(=O)(=O)c1ccc(NC(=O)c2cc(=O)c3ccc(C)c(C)c3o2)cc1 | -17.0% | -37.2% | -4.9%[59 µM] | . | . | 0.4%
CCOC(=O)N1CCC(NC(=O)c2cnn(-c3ccc(OC)cc3)c2C2CCN(C(=O)OC(C)(C)C)CC2)CC1 | -1.6% | 5.5%[57.1 µM] | -32.1%[59 µM] | . | . | 36.2%
O=C1/C(=C/c2cccnc2)SC(=S)N1Cc1ccco1 | ? | . | . | -21.2 | -4.8 | -17.5%
Cc1cccc2cc(C(c3nnnn3C(C)(C)C)N(Cc3ccco3)CC3CCCO3)c(=O)[nH]c12 (configuration not stated) | 25.1µM* | 50.1µM* | 50.1µM* | -17.1 | -0.3 | 15.8µM*
CSc1ccc(NC(=O)c2cccnc2)cc1C#N | 0.0% | -14.7% | 50.1µM* | 8.0 | -0.3 | 26.9%
N[C@@]1(C(=O)O)CO[C@H]2[C@H](C(=O)O)[C@H]21 | . | . | 22.1%[59 µM] | . | . | .
CN(C)c1ccc(Sc2nnc(NC(=O)Nc3ccc(Cl)cc3Cl)s2)cc1 | -15.6% | -8.8% | 28.2µM* | -0.8 | -1.4 | 25.7%
COc1ccc(C(=S)NCS(=O)(=O)c2ccc(C)cc2)cc1 | -27.2% | ? | 8.91µM* | 13.3 | 3.8 | -28.6%
COCCSc1nnc(NC(=O)c2ccc([N+](=O)[O-])cc2)s1 | -19.7% | -20.8% | -30.3% | 0.2 | . | 33.9%
CCn1c(O)c(/C=N/N=C/c2ccccc2)c2ccc(C3=NNC(=O)CC3)cc21 | -9.7% | 5.9% | 11.7% | -4.8 | -18.9 | 24.5%
CN1CCc2c1nc1ccccc1c2NC(=O)CN1CCCC1 | 5.62µM* | ? | . | -0.9 | -22.4 | -16.1%
CCOC(=O)c1ccccc1NC(=O)Cn1c(=O)n(Cc2nc(-c3ccccc3)no2)c(=O)c2ccccc21 | -3.1% | -21.0% | -4.6%[59 µM] | . | . | 29.5%
Cn1cc(C(=O)O)c(=O)c2cc(S(=O)(=O)N3CCCCC3)ccc21 | 89.1µM* | -2.0% | ? | . | . | 1.7%
COc1ccc(OC)c2sc(N3CCN(C(=O)c4ccc5c(c4)CCCC5)CC3)nc12 | ? | 39.8µM* | ? | . | . | ?
Cc1cc(C)c(S(=O)(=O)N2CCC(N3CCN(Cc4ccccc4)C(=O)C3=O)CC2)c(C)c1 | -15.9% | -0.2% | -4.7%[59 µM] | . | . | 19.0%
SMILES | JMJD2A Tudor inh | BAZ2B block | G9a inh | Six1-Eya2 inh | CtBP-E1A blk | HP1b chromo inh
CCOc1cc(C(=O)NCc2nc(-c3cccc(C)c3)no2)cc(OCC)c1OCC | -16.0% | -1.7% | -4.3%[59 µM] | . | . | 2.9%
COc1cc(OC)cc(C(=O)NCc2n[nH]c(=S)n2-c2ccccc2)c1 | 7.94µM* | 10.1% | 7.3%[0.0925 µM] | 0.3 | 0.4 | 18.1%
COc1ccc(NC(=O)Cn2c(=O)n(CCc3ccccc3)c(=O)c3sc4ccccc4c32)cc1 | 1.0% | -2.1% | 12.6%[59 µM] | . | . | 10.4%
O=C(Nc1ccccc1)Nc1nnc(SCc2ccc(Cl)cc2)s1 | -9.7% | -4.9% | 11.4%[59 µM] | 6.2 | 10.5 | 37.9%
COc1ccc([N+](=O)[O-])cc1-n1cccc1 | ? | 50.1µM* | 5.3%[59 µM] | -15.2 | -19.7 | ?
COC(=O)/C=C1\N/C(=N\c2nc(C)cc(C)n2)N(c2ccccc2)C1=O | -15.9% | -17.9% | 4.0% | -12.9 | 2.7 | 0.1%
O=[N+]([O-])c1ccccc1/C=C/C=N/n1c(-c2ccccc2F)n[nH]c1=S | 44.7µM* | ? | 1.78µM* | -21.5 | -23.9 | ?
O=C(CN1C(=O)/C(=C/c2ccco2)SC1=S)Nc1ccc(C(=O)O)c(O)c1 | -10.9% | 28.2µM* | . | -65.1* | . | 29.9%
COc1ccccc1CNC(=O)COC(=O)c1cc(-c2ccco2)nc2ccccc12 | 20µM* | 39.8µM* | 12.6µM* | -18.7 | 29.4 | ?
O=C1/C(=C\c2ccc(O)cc2)SC(=S)N1c1cccnc1 | ? | ? | 31.6µM* | -3.9 | -18.7 | -12.0%
COc1ccc(N2CCN(C(=O)C3(S(=O)(=O)c4ccc(C)cc4)CC3)CC2)cc1 | -17.5% | -23.4% | 70.8µM* | -10.3 | -3.2 | -8.6%
CCOc1ccc2nc(N=NC3=C(O)CC(C)(C)CC3=O)sc2c1 | ? | 44.7µM* | ? | -4.5 | 0.7 | ?
COC(=O)Cc1c(C)c2cc3c(c(C)c2oc1=O)OCN(CCc1ccc(OC)cc1)C3 | -5.9% | -3.3% | -2.7%[59 µM] | . | . | 43.2%
CCCc1c(C(=O)NNc2ccc(C)cc2)cnn1-c1ccccc1 | ? | ? | 4.47µM* | 1.8 | -0.4 | -9.1%
Cc1ccccc1NC(=S)N(CCN(C)C)C(C)c1cccnc1 (configuration not stated) | -8.1% | -19.9% | 18.4%[59 µM] | 0.1 | 8.5 | 24.3%
O=c1c2c(-c3ccc([N+](=O)[O-])cc3)csc2nc2n1CCCCC2 | ? | ? | 35.5µM* | 0.6 | -11.3 | ?
CCNC(=O)c1c(C)oc2ncn(C)c(=O)c12 | -12.0% | 9.0%[57.1 µM] | ? | . | . | 51.0%
O=C(CCc1ccccc1)NC1CC(=O)N(c2cccc(F)c2)C1 (configuration not stated) | 3.6% | -2.6% | 6.6%[59 µM] | . | . | 32.9%

Screening results (PubChem BioAssay)
